# Experimental data: PubChem BioAssay (NCI)
# Compounds without any hit were thinned out: in the full panel of roughly 79,000, 15% have a hit. A number with no mark means an inactive call. Calls of active or inactive are those of the source. No stated cut-off is given here; in the data, active means growth inhibition above about 70%; inactive means the rest.
# Assays:
# [1] = NCI Yeast Anticancer Drug Screen. Data for the rad50 strain (AID 155);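 further: 0% = growth of vehicle-only cultures of the same strain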; settings: S. cerevisiae rad50 strain growth inhibition, hits give high values
# Procedure, shortened: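 Cells are treated with compound, grown, and their growth is then scored against vehicle-only cultures of the same repair-deficient yeast strain.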
# [2] = NCI Yeast Anticancer Drug Screen. Data for the mec2-1 strain (AID 157); settings: S. cerevisiae mec2-1 strain, hits give high values
# Procedure, shortened: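 Yeast mec2-1 mutant treated with compound. Readout: growth inhibition vs vehicle controls.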
# [3] = NCI Yeast Anticancer Drug Screen. Data for the sgs1 mgt1 strain (AID 161);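 further: 0% = growth of cultures given vehicle only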; settings: S. cerevisiae sgs1 mgt1 strain, hits give high values
# Procedure, shortened: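 Mutant yeast exposed to compound; growth scored against vehicle-only wells.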
# [4] = NCI Yeast Anticancer Drug Screen. Data for the bub3 strain (AID 167); settings: S. cerevisiae bub3 mutant strain, hits give high values
# Procedure, shortened: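 Part of a panel of yeast mutants defective in DNA damage repair or cell cycle regulation. Each strain is grown with compound, and inhibition is calculated relative to solvent-treated cultures.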
# [5] = NCI Yeast Anticancer Drug Screen. Data for the mlh1 rad18 strain (AID 175); settings: S. cerevisiae mlh1 rad18 strain growth inhibition, hits give high values
# Procedure, shortened: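 Yeast w/ defined DNA-repair lesions; compound exposure; growth vs vehicle controls → % inhibition.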
# [6] = NCI Yeast Anticancer Drug Screen. Data for the cln2 rad14 strain (AID 165);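 further: 0% = growth equal to vehicle treated cultures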; settings: S. cerevisiae cln2 rad14 strain, hits give high values
# Procedure, shortened: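 cln2 rad14 yeast strain; compound exposure; growth inhibition read vs vehicle controls.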
# [7] = at 5.0 µM (retest, dose inferred, filed as 0.5)
# [8] = at 50.0 µM (retest, dose inferred, filed as 5.0)
Compound,"growth inhibition [1, 7]","growth inhibition [1, 8]",growth inhibition ([1]; at 50.0 µM),"growth inhibition [2, 7]","growth inhibition [2, 8]",growth inhibition ([2]; at 50.0 µM),"growth inhibition [3, 7]","growth inhibition [3, 8]",growth inhibition ([3]; at 50.0 µM),"growth inhibition [4, 7]","growth inhibition [4, 8]",growth inhibition ([4]; at 50.0 µM),"growth inhibition [5, 7]","growth inhibition [5, 8]",growth inhibition ([5]; at 50.0 µM),"growth inhibition [6, 7]","growth inhibition [6, 8]",growth inhibition ([6]; at 50.0 µM)
COc1ccc2ccccc2c1-c1c(O)ccc2ccccc12,0%,80% (active),93.5% (active),-5%,71% (active),95.8% (active),-2%,63%,97.2% (active),-6%,64%,97.9% (active),-8%,78% (active),96% (active),,,
CN(/N=C/C(O)C(O)C(O)CO)c1ccccc1 (centres undefined),20%,97% (active),98% (active),3%,99% (active),98.5% (active),,,,36%,99% (active),98.5% (active),47%,99% (active),98.8% (active),14%,98% (active),98.5% (active)
CCS/C(SC)=C(/c1ccccc1)[P+](c1ccccc1)(c1ccccc1)c1ccccc1,98% (active),99% (active),90.6% (active),99% (active),100% (active),94.3% (active),99% (active),99% (active),91.6% (active),,,,98% (active),99% (active),91.8% (active),98% (active),99% (active),91.5% (active)
Oc1ccc2ccccc2c1.[Cu+2],1%,20%,98% (active),-1%,12%,97.2% (active),-2%,6%,98.4% (active),2%,8%,94% (active),0%,33%,98% (active),-4%,13%,83.2% (active)
O=C(CSc1nnc(-c2ccc(N=Cc3ccc(Cl)cc3)cc2)o1)Nc1ccc(Cl)cc1Cl,14%,99% (active),95.8% (active),-1%,99% (active),99.2% (active),17%,100% (active),95.9% (active),,,,30%,99% (active),97.9% (active),27%,99% (active),91.2% (active)
CCC(=O)Nc1ccc(NC(C)=O)cc1,-6%,-9%,-17.6%,-9%,1%,-6.9%,,,,-10%,-3%,23.2%,-8%,-28%,-8.9%,6%,-16%,-11.6%
COC(=O)c1ccc(OCCC(=O)CCl)cc1,0%,56%,99.5% (active),1%,52%,99.8% (active),3%,55%,99.7% (active),11%,67%,99.6% (active),2%,72% (active),97.8% (active),,,
CC(C)Cn1cnc2c(SCc3ccccc3[N+](=O)[O-])nc(N)nc21,2%,-4%,90% (active),-4%,-2%,96% (active),0%,-2%,56%,-1%,-4%,96.8% (active),1%,2%,84.8% (active),-22%,-3%,82.2% (active)
COC(=O)CCC(=O)N1C/C(=C\c2ccccc2)C(=O)/C(=C/c2ccccc2)C1,5%,41%,88.6% (active),23%,42%,95.3% (active),5%,56%,92.5% (active),2%,22%,92.5% (active),7%,38%,95% (active),,,
[Cu+2].[O-]/N=C/c1cccc(O)c1[O-].[O-]/N=C/c1cccc(O)c1[O-],-16%,99% (active),93.8% (active),-14%,99% (active),96.7% (active),-14%,99% (active),96.8% (active),,,,-4%,98% (active),94% (active),-12%,98% (active),94.8% (active)
O=C(c1cc2c(C(F)(F)F)onc2c2ccccc12)C(F)(F)F,-8%,5%,76.7% (active),-17%,9%,44.9%,-8%,-2%,50.6%,,,,0%,26%,36.4%,0%,28%,64.8%
CC(C)SC(=S)Nc1cc(Cl)c(Cl)cc1Cl,7%,85% (active),99.5% (active),6%,86% (active),99.5% (active),10%,98% (active),99.5% (active),,,,1%,92% (active),99.3% (active),-14%,91% (active),99.3% (active)
CN(C)c1ccc(C(c2ccc(N(C)C)cc2)c2cccc([N+](=O)[O-])c2)cc1,-2%,-3%,-11.2%,-3%,-13%,0.2%,-2%,-1%,-2.45%,43%,26%,50.1%,-2%,-12%,7.9%,,,
CCN(CC)C(=O)CCCCC(=O)OC(C)C,0%,-12%,-2.2%,-2%,-2%,-1.1%,,,,-3%,-10%,-7.2%,-1%,-11%,21.9%,-7%,-1%,86.2% (active)
CCCCN(CCCC)C(=O)c1ccc(Cl)cc1Cl,7%,97% (active),98.5% (active),7%,98% (active),97.7% (active),,,,26%,90% (active),96.5% (active),13%,97% (active),98.3% (active),11%,87% (active),96.2% (active)
COc1cccc2c1C(=O)c1c(O)c3c(c(O)c1C2=O)CC(O)(C(C)=O)CC3OC1OC(COC(C)=O)C(OC(C)=O)C(OC(C)=O)C1OC(C)=O (centres undefined),5%,58%,95.5% (active),49%,30%,97.5% (active),3%,33%,97.8% (active),2%,83% (active),98.9% (active),3%,59%,98% (active),,,
CC(C)OC(=S)SSSC(=S)OC(C)C,6%,99% (active),99.5% (active),13%,99% (active),99.5% (active),9%,98% (active),99.7% (active),,,,9%,98% (active),95.5% (active),0%,97% (active),68.2%
O=[N+]([O-])c1ccc(CN2CCN(c3nccs3)CC2)cc1,5%,22%,76.8% (active),-3%,11%,51%,1%,61%,77.8% (active),,,,3%,46%,66.2%,-1%,29%,34.5%
Cc1cc(-c2ccc(N=Nc3cc(S(=O)(=O)O)c4ccccc4c3N)c(C)c2)ccc1N=Nc1cc(S(=O)(=O)O)c2ccccc2c1N,19%,82% (active),64.6%,16%,60%,52.1%,29%,69%,66.8%,26%,73% (active),73.7% (active),32%,86% (active),71% (active),31%,48%,30.6%
CC(C)(C)/C=N/NS(=O)(=O)c1ccccc1,-114%,-146%,-1%,-43%,-43%,-7.35%,,,,-57%,-67%,-5.2%,-100%,-108%,4.65%,-50%,-61%,40.5%
CCCCCCCCCCCCCCCCNCCCN(C)CCCN,-1%,98% (active),88.5% (active),-19%,98% (active),93.5% (active),2%,97% (active),93.3% (active),,,,-68%,97% (active),90.3% (active),-26%,97% (active),92% (active)
CC(C)CCOC(=O)c1ccc(O)cc1.[Zn+2],5%,36%,76.1% (active),-1%,32%,65.6%,3%,29%,76.8% (active),53%,86% (active),88.5% (active),3%,35%,84.2% (active),,,
CCCCCCCCCc1c(O)c(O)c(CCCCCCCCC)c(CCCCCCCCC)c1CCCCCCCCC,1%,27%,54.9%,-11%,30%,-5.95%,,,,-6%,87% (active),55.4%,-6%,38%,85.3% (active),33%,55%,49.9%
